According to PubChem BioAssay (Tox21):
Records with an inconclusive call do not appear. Entries that show only a call come without a potency. Activity calls are given as the source filed them. Calls follow the shape of the dose curve; as a rule, active = well fitted activation curve with a large enough effect; inconclusive = small, poorly fitted or top-dose-only effect; inactive = flat fitted curve, though single readings scatter.

experiment: qHTS assay to identify small molecule phospholipidosis (PLD) inducers (AID 1259344); conditions: HepG2 phospholipidosis, LipidTOX Red imaging, 24 h; series mostly up to 38.3 µM
Outline: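 Fluorescent phospholipid staining (LipidTOX Red) measured by automated microscopy in fixed HepG2 cells after 24 h treatment; nuclei counterstained with Hoechst 33342; amiodarone as reference inducer.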

| SMILES | Potency |
| --- | --- |
| C[C@]12O[C@H](C[C@]1(O)CO)n1c3ccccc3c3c4c(c5c6ccccc6n2c5c31)CNC4=O | inactive |
| NC(=O)[C@@H]1CCCN1C(=O)[C@H](Cc1cnc[nH]1)NC(=O)[C@@H]1CCC(=O)N1 | inactive |
| CC(=O)OCC(=O)[C@@]1(O)CC[C@H]2[C@@H]3C[C@H](C)C4=CC(=O)C=C[C@]4(C)[C@H]3[C@@H](O)C[C@@]21C | inactive |
| O=S(=O)(O)O | inactive |
| O=C1CCC(c2ccc(-n3ccnc3)cc2)=NN1 | inactive |
| COc1ccc(/C=C/C(=O)O)cc1 | inactive |
| CCCCCCCCCCCCCC(=O)OCC(COP(=O)([O-])OCC[N+](C)(C)C)OC(=O)CCCCCCCCCCCCC (configuration not stated) | inactive |
| CCN1\C(=C/C=C/C=C/c2sc3ccccc3[n+]2CC)Sc2ccccc21 | inactive |
| COc1cc2c(cc1OC)[C@@H](Cc1cc(OC)c(OC)c(OC)c1)[N+](C)(CCCOC(=O)CC/C=C/CCC(=O)OCCC[N+]1(C)CCc3cc(OC)c(OC)cc3[C@H]1Cc1cc(OC)c(OC)c(OC)c1)CC2 (some centres not stated) | inactive |
| CNC(=O)C[C@@H](N)C(=O)N[C@@H](C(=O)N[C@@H]1C(=O)N2[C@@H]1SC(C)(C)[C@@H]2C(=O)O)c1ccc(O)cc1 | inactive |
| NCCCC(=O)O | inactive |
| CO[C@H]1C[C@H](O[C@H]2[C@H](C)[C@@H](O[C@@H]3O[C@H](C)C[C@H](N(C)C)[C@H]3O)[C@@H](C)C[C@]3(CO3)C(=O)[C@H](C)[C@@H](O)[C@@H](C)[C@@H](C)OC(=O)[C@@H]2C)O[C@@H](C)[C@@H]1O | inactive |
